Inconclusive results are not listed. Unmarked numbers belong to inactive results. Activity calls are given as the source filed them. The call rests on the fitted dose curve; in most records, active means well fitted inhibition curve with a large enough effect in the repeat runs; inconclusive means weak or mixed curves, or effect the other way; inactive means no such curve, though single readings can be large or run the other way.
molecular target: Nuclear receptor subfamily 1 group I member 3 (Homo sapiens) (UniProt Q14994); experiment: qHTS assay to identify small molecule antagonists of the constitutive androstane receptor (CAR) signaling pathway (AID 1224838); conditions: HepG2-CYP2B6-hCAR luciferase, CITCO-stimulated, 24 h; series mostly up to 92.4 µM; activity, negative = inhibition: at the top concentration;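 further: HepG2 cells stably expressing hCAR with CYP2B6 luciferase reporter stimulated by CITCO; nearly all actives have a fitted effect of over 40% in size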
Sequence (Q14994 whole entry, looked up): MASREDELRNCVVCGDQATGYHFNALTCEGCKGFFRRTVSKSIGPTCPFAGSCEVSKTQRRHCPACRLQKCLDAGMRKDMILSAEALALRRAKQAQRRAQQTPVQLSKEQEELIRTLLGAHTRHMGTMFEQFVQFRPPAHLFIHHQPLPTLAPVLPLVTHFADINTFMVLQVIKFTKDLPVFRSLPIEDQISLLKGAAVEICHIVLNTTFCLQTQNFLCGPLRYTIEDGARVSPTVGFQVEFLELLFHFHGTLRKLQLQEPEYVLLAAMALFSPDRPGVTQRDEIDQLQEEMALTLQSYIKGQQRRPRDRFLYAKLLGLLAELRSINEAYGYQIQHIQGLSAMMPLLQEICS
Description: U.S. Tox21 Program National Center for Advancing Translational Sciences [NCATS] NIH Chemical Genomics Center [NCGC] U.S. Environmental Protection Agency [EPA] National Institutes of Environmental Health Sciences [NIEHS] National Toxicology Program [NTP] U.S. Food and Drug Administration [FDA] Tox21 Assay Overview: The constitutive androstane receptor (CAR) is a nuclear receptor which regulates multiple drug metabolizing enzymes (DMEs) and transporters. Activating CAR will generally increase the transcription and subsequent translation of CYP2B6 and CYP3A4. These two DMEs represent about 50% of the drug metabolizing potential in the body. When CAR is deactivated, the metabolizing potential in the body will decrease, subsequently increasing the toxicity in the body or lowering the therapeutic potential of a pro-drug. Recently, there have also been studies performed indicating CARs role in energy metabolism and cancer therapy. Therefore, inhibiting CARs activity could have a potential effect on diabetes and cancer. Identifying environmental toxins and compounds which modulate CAR, through the use of the Tox21 10K compound collection, will be an important step in determining the toxicity and potential therapeutic effects these factors will have on the human body.
Tox21 Assay Protocol Summary: A double-stable (hCAR and CYP2B6-2.2kb) transfected cell line, derived from human hepatoma (HepG2) cells, was utilized for the duration of the quantitative high-throughput screens. The HepG2-CYP2B6-hCAR cells suspended in DMEM culture medium supplemented with 10% FBS, 5 ug/mL blasticidin, 0.5 mg/mL geneticin, 100 U/mL penicillin and 100 ug/mL streptomycin were dispensed at 2500 cells/4 uL/well in 1536-well white solid bottom plates using a Multidrop Combi. After the assay plates were incubated at 37 C/5% CO2 for 4 hrs, 23 nL of compounds at 15 concentrations (from 5-48 columns) or positive control (from 1 to 4 columns) were transferred to the assay plates using a Pintool station. One uL of CITCO, was added using a Flying Reagent Dispenser to generate a final concentration of 50 nM CITCO inside each well. After a 24 hr incubation period at 37 C/5% CO2, four uL of ONE-Glo reagent was added into the assay plates using a Flying Reagent Dispenser. After a 30 min incubation period at room temperature, the luminescence intensity in the assay plates was measured using a ViewLux plate reader.
On the % scale 0 is the no-effect control and ±100 the full control effect; potency means the concentration at half of the fitted maximal effect.

SMILES	activity, negative = inhibition	Potency
CO[Si](C)(C)OC	-19.7%	–
C=C(C)C(=O)OCCOP(=O)(O)O	-2.72%	–
FC(F)(F)C(F)(F)C(F)(F)C(F)(F)C(F)(F)C(F)(F)C(F)(F)C(F)(F)Br	-7.95% [at 42.5 µM]	–
O=C(Cl)c1cccc([N+](=O)[O-])c1	-3.01%	–
O=C(O)CN(CCN(CC(=O)O)CC(=O)O)CCN(CC(=O)O)CC(=O)O	-23.7% [at 19 µM]	–
Cc1c[nH]c(=S)[nH]c1=O	0.406%	–
CC(=O)OC(C)OC(C)=O	1.92%	–
CC(C)OC(C)C	-0.835%	–
CCN[C@H]1CN(CCCOC)S(=O)(=O)c2sc(S(N)(=O)=O)cc21	-7.99% [at 42.5 µM]	–
O=C1Nc2ccc([N+](=O)[O-])cc2C1=O	-9.92%	–
CCCS(=O)c1ccc2nc(NC(=O)OC)[nH]c2c1 (stereo not given)	62.4% [at 42.5 µM]	–
COc1ccc2nc(NC(=O)Nc3ccccc3)sc2c1	69.9% [at 42.5 µM]	–
CC(C)=CCCC(C)CCOC=O (stereo not given)	-22.2%	–
CCCOCCC	-4.56%	–
CN(C)CCOc1ccccc1Cc1ccccc1	22.7% [at 42.5 µM]	–
NCCC(O)(P(=O)(O)O)P(=O)(O)O	5.96% [at 42.5 µM]	–
C1CCOC1	5.6%	–
O=c1[nH]cnc2c1ncn2[C@@H]1O[C@H](CO)[C@@H](O)[C@H]1O	-19.4% [at 42.5 µM]	–
Cc1cccc(C)c1NC(=O)CN1CCCCCC1	30.9% [at 42.5 µM]	–
CC1(O)CSC(C)(O)CS1 (stereo not given)	-11.6%	–

SMILES	activity, negative = inhibition	Potency
CCOC(=O)COc1ccc2c(c1)CC(NCC(O)c1cccc(Cl)c1)CC2 (stereo not given)	-22.8%	–
COc1cc2c(cc1N)oc1ccccc12	239%	–
Cc1onc(-c2ccccc2)c1C(=O)Cl	-11.1% [at 42.5 µM]	–
CCCCCOc1ccc(C2SC(=O)NC2=O)cc1OCC (stereo not given)	96% [at 42.5 µM]	–
C=Cc1ccccc1	-10.2%	–
COc1cc(N)c(Cl)cc1C(=O)NC1CCN(Cc2ccccc2)CC1	51.9% [at 42.5 µM]	–
CCC(=O)O[C@]1(C(=O)SCF)[C@H](C)C[C@H]2[C@@H]3C[C@H](F)C4=CC(=O)C=C[C@]4(C)[C@@]3(F)[C@@H](O)C[C@@]21C	16.6% [at 42.5 µM]	–
CCCCNC(=S)NCCCC	–	48.6 µM (active)
CCc1cc(Cl)c(OC)c(C(=O)NC[C@@H]2CCCN2CC)c1O	48.1% [at 42.5 µM]	–
COC(=O)c1ccc(OC)cc1	-1.42%	–
O=C1CCN(c2ccccc2)N1	43.4%	–
CCCCCCCOC(=O)CCC	-10.8%	–
O=C(C(Cl)Cl)N1CCOC12CCCCC2	54.1%	–
Nc1ccc(Oc2ccc(N)c(N)c2)cc1	177%	–
Cc1c(C(=O)NCCO)[n+](=O)c2ccccc2n1[O-]	10.8% [at 42.5 µM]	–
NC(=O)Cc1cccc(C(=O)c2ccccc2)c1N	52.1% [at 42.5 µM]	–
CC(C)O	0.484%	–
Cc1ncc(CO)c(CN)c1O	23.4% [at 42.5 µM]	–
CCCc1c2oc(C(=O)O)cc(=O)c2cc2c(=O)cc(C(=O)O)n(CC)c12	-0.751% [at 42.5 µM]	–
CCN1CC(CCN2CCOCC2)C(c2ccccc2)(c2ccccc2)C1=O (stereo not given)	-7.76% [at 42.5 µM]	–

From PubChem BioAssay (Tox21)
